# From PMC7862700, “An all-to-all approach to the identification of sequence-specific readers for epigenetic DNA modifications on cytosine”
# Tests used:
# Experiment in all cases: DAPPL (digital affinity profiling via proximity ligation, sequencing); 10 mM Tris-HCl pH 7.5, 50 mM NaCl, 1 mM DTT, 4% glycerol, room temperature, 30 min; GST-TFs on glutathione beads, 16-mer random dsDNA library, 0.1% formaldehyde crosslink after washing; high values mean tight binding
# FLI1 = target: T1, FLI1 (Homo sapiens, UniProt Q01543 1-452); conditions: protein: recombinant; tags: N-terminal GST; dsDNA, one strand shown
# T1 sequence: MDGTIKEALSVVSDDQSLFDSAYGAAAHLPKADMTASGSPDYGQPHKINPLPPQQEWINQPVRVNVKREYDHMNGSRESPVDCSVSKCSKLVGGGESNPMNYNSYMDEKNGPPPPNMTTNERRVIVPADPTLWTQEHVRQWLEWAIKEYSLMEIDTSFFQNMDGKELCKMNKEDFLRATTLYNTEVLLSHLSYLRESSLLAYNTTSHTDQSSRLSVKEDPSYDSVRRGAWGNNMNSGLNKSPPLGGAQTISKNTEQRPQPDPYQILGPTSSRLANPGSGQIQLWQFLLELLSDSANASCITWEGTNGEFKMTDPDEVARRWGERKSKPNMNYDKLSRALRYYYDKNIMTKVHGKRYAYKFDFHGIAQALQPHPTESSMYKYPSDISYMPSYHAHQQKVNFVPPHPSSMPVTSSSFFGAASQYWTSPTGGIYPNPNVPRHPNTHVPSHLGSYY
# How it was run: (§1)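 Yeast served to express human transcription factors as GST fusions, which were then captured on glutathione beads and labelled with DNA barcodes. Pooled with a tag-only sample, they were incubated with 200 nmole of a 16-mer random double-stranded DNA library for 30 min at room temperature in Tris/NaCl/DTT/glycerol buffer, washed, crosslinked with 0.1% formaldehyde, ligated by proximity, amplified by PCR and sequenced. Dividing each hexamer's read frequency for a factor by its frequency for the tag-only sample gives the binding signal.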
# ELK1 = target: T2, ELK1 (Homo sapiens, UniProt P19419 1-428); conditions: protein: recombinant; tags: N-terminal GST; dsDNA, one strand shown
# T2 sequence: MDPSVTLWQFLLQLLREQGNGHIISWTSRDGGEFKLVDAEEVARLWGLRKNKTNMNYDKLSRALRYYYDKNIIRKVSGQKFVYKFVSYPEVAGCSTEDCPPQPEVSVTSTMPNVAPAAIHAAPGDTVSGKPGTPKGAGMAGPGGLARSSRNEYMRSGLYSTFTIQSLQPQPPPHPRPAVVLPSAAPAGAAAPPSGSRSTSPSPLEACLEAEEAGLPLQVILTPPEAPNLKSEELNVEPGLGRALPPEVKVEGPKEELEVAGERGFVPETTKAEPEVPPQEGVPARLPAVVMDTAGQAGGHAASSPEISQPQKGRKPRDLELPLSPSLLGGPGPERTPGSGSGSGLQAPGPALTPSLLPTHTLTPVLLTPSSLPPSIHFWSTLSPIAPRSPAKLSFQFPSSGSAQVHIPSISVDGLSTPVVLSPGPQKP
# How it was run: as §1
# GABPA = target: T3, GABPA (Homo sapiens, UniProt Q06546 1-454); conditions: protein: recombinant; tags: N-terminal GST; dsDNA, one strand shown
# T3 sequence: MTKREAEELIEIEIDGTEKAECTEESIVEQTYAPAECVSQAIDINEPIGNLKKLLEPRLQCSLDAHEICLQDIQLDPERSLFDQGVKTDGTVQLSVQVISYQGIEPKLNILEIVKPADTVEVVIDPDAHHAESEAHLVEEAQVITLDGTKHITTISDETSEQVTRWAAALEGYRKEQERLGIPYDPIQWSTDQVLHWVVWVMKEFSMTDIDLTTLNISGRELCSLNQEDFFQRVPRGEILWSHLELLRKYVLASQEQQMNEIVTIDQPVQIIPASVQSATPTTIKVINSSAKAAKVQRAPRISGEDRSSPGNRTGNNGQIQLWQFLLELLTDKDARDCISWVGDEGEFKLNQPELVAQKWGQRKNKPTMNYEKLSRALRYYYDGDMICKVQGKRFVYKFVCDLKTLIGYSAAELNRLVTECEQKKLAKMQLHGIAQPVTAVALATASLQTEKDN
# How it was run: as §1
# ERG = target: T4, ERG (Homo sapiens, UniProt P11308 1-479); conditions: protein: recombinant; tags: N-terminal GST; dsDNA, one strand shown
# T4 sequence: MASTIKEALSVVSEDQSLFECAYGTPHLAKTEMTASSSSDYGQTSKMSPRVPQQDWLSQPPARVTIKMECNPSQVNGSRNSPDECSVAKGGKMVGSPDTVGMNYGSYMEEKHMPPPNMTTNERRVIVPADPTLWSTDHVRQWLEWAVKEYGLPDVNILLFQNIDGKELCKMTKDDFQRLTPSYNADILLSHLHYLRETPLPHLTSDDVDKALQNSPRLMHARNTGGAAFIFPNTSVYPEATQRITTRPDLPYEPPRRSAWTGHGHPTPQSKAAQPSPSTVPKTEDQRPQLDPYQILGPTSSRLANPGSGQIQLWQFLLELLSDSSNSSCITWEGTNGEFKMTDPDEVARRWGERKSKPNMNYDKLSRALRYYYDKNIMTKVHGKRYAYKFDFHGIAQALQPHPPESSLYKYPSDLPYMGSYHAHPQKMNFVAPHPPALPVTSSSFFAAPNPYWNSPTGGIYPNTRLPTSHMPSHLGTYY
# How it was run: as §1
# ELF1 = ELF1 (Homo sapiens, UniProt P32519 1-619); conditions: protein: recombinant; tags: N-terminal GST; dsDNA, one strand shown
# How it was run: as §1
# EHF = target: T5, EHF (Homo sapiens, UniProt Q9NZC4 1-300); conditions: protein: recombinant; tags: N-terminal GST; dsDNA, one strand shown
# T5 sequence: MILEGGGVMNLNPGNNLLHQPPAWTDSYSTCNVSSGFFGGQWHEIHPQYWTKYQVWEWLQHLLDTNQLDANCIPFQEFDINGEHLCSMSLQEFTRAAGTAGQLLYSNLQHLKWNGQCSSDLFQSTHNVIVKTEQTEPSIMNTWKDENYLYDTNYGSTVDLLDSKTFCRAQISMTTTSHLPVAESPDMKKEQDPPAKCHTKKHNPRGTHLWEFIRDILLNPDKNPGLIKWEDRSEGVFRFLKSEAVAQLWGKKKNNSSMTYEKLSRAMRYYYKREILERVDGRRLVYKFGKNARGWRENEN
# How it was run: as §1
# SPI1 = SPI1 (Homo sapiens, UniProt P17947 1-270); conditions: protein: recombinant; tags: N-terminal GST; dsDNA, one strand shown
# How it was run: as §1
# SPIB = SPIB (Homo sapiens, UniProt Q01892 1-262); conditions: protein: recombinant; tags: N-terminal GST; dsDNA, one strand shown
# How it was run: as §1
# ELK3 = target: T6, ELK3 (Homo sapiens, UniProt P41970 1-407); conditions: protein: recombinant; tags: N-terminal GST; dsDNA, one strand shown
# T6 sequence: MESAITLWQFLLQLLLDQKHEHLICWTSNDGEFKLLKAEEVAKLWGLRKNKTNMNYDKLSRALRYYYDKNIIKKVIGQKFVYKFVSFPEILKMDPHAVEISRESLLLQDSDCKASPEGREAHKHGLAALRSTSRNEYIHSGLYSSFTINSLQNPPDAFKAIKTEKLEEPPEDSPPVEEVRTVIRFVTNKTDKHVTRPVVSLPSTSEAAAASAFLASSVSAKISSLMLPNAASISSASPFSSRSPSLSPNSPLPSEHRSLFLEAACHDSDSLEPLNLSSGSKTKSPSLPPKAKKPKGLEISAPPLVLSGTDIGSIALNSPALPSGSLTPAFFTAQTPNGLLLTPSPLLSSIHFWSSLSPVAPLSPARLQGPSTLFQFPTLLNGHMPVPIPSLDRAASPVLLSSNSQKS
# How it was run: as §1
# FEV = target: T7, FEV (Homo sapiens, UniProt Q99581 1-238); conditions: protein: recombinant; tags: N-terminal GST; dsDNA, one strand shown
# T7 sequence: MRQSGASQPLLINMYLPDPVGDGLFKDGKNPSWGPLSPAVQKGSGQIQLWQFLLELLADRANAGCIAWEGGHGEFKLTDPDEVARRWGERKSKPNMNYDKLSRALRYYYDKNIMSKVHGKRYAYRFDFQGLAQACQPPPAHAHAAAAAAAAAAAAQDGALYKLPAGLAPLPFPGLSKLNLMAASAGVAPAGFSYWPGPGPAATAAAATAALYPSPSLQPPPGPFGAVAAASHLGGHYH
# How it was run: as §1
# ETV5 = ETV5 (Homo sapiens, UniProt P41161 1-510); conditions: protein: recombinant; tags: N-terminal GST; dsDNA, one strand shown
# How it was run: as §1
# HSF1 = HSF1 (Homo sapiens, UniProt Q00613 1-529); conditions: protein: recombinant; tags: N-terminal GST; chain copies: 3; dsDNA, one strand shown
# How it was run: as §1
# SPIC = target: T8, SPIC (Homo sapiens, UniProt Q8N5J4 1-248); conditions: protein: recombinant; tags: N-terminal GST; dsDNA, one strand shown
# T8 sequence: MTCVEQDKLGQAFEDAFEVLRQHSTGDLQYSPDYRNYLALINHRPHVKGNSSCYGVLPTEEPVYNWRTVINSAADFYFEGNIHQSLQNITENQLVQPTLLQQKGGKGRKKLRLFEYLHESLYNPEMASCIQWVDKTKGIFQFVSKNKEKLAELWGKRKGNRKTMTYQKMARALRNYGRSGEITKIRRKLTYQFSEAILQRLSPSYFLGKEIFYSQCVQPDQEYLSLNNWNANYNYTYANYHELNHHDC
# How it was run: as §1
# ELF4 = ELF4 (Homo sapiens, UniProt Q99607 1-663); conditions: protein: recombinant; tags: N-terminal GST; dsDNA, one strand shown
# How it was run: as §1
# ELK4 = target: T9, ELK4 (Homo sapiens, UniProt P28324-2 1-405); conditions: protein: recombinant; tags: N-terminal GST; dsDNA, one strand shown
# T9 sequence: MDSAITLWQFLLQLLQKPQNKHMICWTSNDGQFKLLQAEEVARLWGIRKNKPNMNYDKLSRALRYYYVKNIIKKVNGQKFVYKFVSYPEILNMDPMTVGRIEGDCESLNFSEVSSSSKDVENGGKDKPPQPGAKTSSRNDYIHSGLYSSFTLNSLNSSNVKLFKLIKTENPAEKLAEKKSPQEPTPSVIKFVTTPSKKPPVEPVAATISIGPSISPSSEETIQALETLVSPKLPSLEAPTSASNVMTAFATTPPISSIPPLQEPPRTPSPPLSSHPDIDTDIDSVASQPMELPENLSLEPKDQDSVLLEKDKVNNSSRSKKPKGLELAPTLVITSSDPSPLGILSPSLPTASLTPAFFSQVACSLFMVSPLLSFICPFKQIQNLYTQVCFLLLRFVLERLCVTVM
# How it was run: as §1
# ETV2 = target: T10, ETV2 (Homo sapiens, UniProt O00321 1-342); conditions: protein: recombinant; tags: N-terminal GST; dsDNA, one strand shown
# T10 sequence: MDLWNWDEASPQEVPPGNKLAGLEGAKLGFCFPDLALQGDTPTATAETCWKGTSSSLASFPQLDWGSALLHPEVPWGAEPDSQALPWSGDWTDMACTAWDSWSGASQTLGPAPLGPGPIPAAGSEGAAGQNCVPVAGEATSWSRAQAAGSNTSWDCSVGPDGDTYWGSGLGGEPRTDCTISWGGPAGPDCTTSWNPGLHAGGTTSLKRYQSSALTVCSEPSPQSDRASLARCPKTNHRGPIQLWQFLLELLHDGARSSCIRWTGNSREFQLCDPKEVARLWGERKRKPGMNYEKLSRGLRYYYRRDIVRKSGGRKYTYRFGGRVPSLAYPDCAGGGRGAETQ
# How it was run: as §1
# ELF3 = target: T11, ELF3 (Homo sapiens, UniProt P78545 1-371); conditions: protein: recombinant; tags: N-terminal GST; dsDNA, one strand shown
# T11 sequence: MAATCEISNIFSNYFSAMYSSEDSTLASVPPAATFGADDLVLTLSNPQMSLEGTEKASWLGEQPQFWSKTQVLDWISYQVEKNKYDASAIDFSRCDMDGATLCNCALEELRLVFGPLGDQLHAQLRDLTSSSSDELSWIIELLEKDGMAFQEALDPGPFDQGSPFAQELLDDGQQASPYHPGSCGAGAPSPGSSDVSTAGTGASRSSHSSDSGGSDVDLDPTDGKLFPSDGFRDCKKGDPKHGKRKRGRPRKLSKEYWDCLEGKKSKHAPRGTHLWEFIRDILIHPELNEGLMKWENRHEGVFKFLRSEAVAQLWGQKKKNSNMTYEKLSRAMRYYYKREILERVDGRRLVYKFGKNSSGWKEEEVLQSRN
# How it was run: as §1
# CRX = CRX (Homo sapiens, UniProt O43186 1-299); conditions: protein: recombinant; tags: N-terminal GST; dsDNA, one strand shown
# How it was run: as §1
# ETV1 = ETV1 (Homo sapiens, UniProt P50549 1-477); conditions: protein: recombinant; tags: N-terminal GST; dsDNA, one strand shown
# How it was run: as §1
# ELF4, sequence (Q99607 whole entry): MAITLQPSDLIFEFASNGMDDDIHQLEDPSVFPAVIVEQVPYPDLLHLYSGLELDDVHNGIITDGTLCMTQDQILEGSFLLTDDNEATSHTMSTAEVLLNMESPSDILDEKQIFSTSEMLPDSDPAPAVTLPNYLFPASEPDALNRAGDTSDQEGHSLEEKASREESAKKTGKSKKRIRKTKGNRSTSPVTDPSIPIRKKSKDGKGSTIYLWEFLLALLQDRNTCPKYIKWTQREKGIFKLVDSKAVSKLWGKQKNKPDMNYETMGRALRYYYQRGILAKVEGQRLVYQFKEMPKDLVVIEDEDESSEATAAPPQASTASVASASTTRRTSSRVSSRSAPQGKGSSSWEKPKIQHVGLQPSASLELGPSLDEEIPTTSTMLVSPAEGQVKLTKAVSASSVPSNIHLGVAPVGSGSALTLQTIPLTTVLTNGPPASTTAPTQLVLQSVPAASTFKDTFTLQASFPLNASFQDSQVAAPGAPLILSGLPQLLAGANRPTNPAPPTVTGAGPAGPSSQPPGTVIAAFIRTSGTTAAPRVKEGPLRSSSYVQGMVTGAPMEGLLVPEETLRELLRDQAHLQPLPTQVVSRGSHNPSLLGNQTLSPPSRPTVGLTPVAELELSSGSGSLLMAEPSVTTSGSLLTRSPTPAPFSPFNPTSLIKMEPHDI
# CRX, sequence (O43186 whole entry): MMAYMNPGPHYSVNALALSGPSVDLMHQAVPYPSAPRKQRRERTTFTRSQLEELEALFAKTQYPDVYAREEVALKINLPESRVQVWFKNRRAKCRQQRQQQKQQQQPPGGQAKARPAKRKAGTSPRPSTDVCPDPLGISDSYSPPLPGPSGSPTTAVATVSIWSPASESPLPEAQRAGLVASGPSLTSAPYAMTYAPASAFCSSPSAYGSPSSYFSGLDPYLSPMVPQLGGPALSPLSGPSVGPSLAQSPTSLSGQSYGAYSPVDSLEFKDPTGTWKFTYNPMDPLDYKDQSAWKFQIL
# HSF1, sequence (Q00613 whole entry): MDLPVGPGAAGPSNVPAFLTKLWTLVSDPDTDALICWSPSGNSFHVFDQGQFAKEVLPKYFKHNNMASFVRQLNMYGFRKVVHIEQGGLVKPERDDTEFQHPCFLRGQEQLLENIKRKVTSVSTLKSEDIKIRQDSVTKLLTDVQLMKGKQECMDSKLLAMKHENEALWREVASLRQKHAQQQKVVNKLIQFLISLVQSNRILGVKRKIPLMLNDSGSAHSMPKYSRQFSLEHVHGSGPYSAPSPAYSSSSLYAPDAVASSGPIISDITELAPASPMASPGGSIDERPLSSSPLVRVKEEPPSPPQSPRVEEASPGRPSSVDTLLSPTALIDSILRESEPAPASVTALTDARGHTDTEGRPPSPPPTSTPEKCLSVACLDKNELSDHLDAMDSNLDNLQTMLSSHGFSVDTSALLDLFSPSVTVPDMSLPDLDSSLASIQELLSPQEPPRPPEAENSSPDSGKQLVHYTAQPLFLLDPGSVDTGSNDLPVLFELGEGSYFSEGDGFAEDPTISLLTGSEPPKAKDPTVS
# ETV1, sequence (P50549 whole entry): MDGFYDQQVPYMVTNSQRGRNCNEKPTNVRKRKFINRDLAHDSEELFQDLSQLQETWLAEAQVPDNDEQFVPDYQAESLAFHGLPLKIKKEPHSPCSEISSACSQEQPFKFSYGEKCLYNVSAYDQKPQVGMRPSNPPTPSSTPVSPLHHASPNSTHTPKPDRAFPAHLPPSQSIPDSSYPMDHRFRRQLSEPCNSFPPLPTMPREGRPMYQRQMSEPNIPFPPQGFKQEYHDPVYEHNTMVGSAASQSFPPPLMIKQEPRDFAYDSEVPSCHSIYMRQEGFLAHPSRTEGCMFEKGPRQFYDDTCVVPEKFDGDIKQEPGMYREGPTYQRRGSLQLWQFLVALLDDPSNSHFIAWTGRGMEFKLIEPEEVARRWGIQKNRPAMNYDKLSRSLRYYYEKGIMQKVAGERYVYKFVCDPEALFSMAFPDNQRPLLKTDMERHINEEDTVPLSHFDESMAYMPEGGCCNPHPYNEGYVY
# ELF1, sequence (P32519 whole entry): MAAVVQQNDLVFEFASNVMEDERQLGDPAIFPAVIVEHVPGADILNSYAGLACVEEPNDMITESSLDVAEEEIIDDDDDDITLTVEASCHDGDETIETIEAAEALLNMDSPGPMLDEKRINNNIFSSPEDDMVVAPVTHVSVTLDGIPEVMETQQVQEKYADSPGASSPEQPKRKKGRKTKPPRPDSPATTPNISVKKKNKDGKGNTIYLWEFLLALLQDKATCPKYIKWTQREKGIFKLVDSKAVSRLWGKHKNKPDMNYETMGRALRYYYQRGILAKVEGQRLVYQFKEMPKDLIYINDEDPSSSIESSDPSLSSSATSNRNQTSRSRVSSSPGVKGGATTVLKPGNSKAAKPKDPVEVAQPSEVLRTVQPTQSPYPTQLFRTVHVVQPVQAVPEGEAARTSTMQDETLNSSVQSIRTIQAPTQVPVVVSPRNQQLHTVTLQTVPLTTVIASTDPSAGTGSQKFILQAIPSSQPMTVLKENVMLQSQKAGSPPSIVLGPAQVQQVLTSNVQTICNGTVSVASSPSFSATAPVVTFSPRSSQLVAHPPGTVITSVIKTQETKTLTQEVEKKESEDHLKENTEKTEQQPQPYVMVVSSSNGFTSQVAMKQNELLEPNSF
# SPIB, sequence (Q01892 whole entry): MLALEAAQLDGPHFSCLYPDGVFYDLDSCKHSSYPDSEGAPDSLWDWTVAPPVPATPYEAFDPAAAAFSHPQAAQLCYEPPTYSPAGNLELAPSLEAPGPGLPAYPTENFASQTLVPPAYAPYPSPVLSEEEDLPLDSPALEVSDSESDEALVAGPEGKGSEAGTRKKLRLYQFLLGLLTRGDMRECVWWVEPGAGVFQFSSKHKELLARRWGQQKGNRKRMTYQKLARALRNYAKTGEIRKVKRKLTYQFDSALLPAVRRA
# ETV5, sequence (P41161 whole entry): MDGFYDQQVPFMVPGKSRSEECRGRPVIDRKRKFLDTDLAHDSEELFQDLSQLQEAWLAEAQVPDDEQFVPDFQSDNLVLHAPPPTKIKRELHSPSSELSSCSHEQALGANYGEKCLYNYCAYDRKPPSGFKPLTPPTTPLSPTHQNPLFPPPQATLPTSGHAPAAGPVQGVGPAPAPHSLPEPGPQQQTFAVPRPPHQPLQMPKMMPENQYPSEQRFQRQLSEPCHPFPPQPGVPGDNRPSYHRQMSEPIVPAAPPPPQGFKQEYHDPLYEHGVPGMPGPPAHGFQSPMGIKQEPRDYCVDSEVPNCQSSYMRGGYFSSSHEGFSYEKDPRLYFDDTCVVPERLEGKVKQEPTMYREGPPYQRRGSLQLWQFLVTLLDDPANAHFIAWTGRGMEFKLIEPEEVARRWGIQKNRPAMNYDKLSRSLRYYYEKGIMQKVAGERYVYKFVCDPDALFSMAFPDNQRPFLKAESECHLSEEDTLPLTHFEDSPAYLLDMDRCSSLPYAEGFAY
sequence,measurement,setting,value
CTGGTT,binding signal,FLI1,"1.36 fold enrichment (6-mer frequency, TF over GST control)"
same,binding signal,ELK1,"1.3 fold enrichment (6-mer frequency, TF over GST control)"
same,binding signal,GABPA,"1.2 fold enrichment (6-mer frequency, TF over GST control)"
same,binding signal,ERG,"1.31 fold enrichment (6-mer frequency, TF over GST control)"
same,binding signal,ELF1,"1.31 fold enrichment (6-mer frequency, TF over GST control)"
same,binding signal,EHF,"1.18 fold enrichment (6-mer frequency, TF over GST control)"
same,binding signal,SPI1,"1.45 fold enrichment (6-mer frequency, TF over GST control)"
same,binding signal,SPIB,"1.24 fold enrichment (6-mer frequency, TF over GST control)"
same,binding signal,ELK3,"1.21 fold enrichment (6-mer frequency, TF over GST control)"
same,binding signal,FEV,"1.19 fold enrichment (6-mer frequency, TF over GST control)"
same,binding signal,ETV5,"1.36 fold enrichment (6-mer frequency, TF over GST control)"
same,binding signal,HSF1,"1.24 fold enrichment (6-mer frequency, TF over GST control)"
same,binding signal,SPIC,"1.43 fold enrichment (6-mer frequency, TF over GST control)"
same,binding signal,ELF4,"1.33 fold enrichment (6-mer frequency, TF over GST control)"
same,binding signal,ELK4,"1.46 fold enrichment (6-mer frequency, TF over GST control)"
same,binding signal,ETV2,"1.2 fold enrichment (6-mer frequency, TF over GST control)"
same,binding signal,ELF3,"1.22 fold enrichment (6-mer frequency, TF over GST control)"
same,binding signal,CRX,"1.22 fold enrichment (6-mer frequency, TF over GST control)"
same,binding signal,ETV1,"1.3 fold enrichment (6-mer frequency, TF over GST control)"
